Measurements taken from PubChem BioAssay.
Values without a mark were called inactive. The rule behind the calls is not given here.

What follows are compounds tested against Pantothenate synthetase (Mycobacterium tuberculosis (strain ATCC 25618 / H37Rv)) (UniProt P9WIL5) (assay: Recombinant Mtb pantothenate synthetase (PanC) inhibitors, coupled enzyme, confirmatory (AID 375;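 note: 0% = full reaction with vehicle and 100% = no enzyme background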)). Settings: coupled enzyme assay; at 10 µM, hits give high values.
Sequence of Pantothenate synthetase (Mycobacterium tuberculosis (strain ATCC 25618 / H37Rv)) (P9WIL5 whole entry, looked up): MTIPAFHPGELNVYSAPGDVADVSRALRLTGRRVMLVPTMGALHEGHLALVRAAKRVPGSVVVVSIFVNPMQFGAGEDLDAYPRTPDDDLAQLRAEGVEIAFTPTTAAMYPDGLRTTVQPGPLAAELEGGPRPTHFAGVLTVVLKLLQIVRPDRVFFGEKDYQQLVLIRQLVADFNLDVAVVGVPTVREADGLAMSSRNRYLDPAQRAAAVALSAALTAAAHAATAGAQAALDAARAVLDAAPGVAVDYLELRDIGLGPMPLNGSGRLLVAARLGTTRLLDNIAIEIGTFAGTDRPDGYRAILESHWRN

| SMILES | inhibition |
| --- | --- |
| O=C(Nn1c(C2CC2)nc2ccccc2c1=O)c1ccco1 | 0% |
| O=C(CCc1ccc(S(=O)(=O)N2CCOCC2)cc1)NCCc1ccccn1 | 0% |
| O=C(CN(c1ccc(F)cc1)S(=O)(=O)c1ccc2c(c1)OCCO2)Nc1cccnc1 | 0% |
| N#CC(C(=O)Nc1ccc(Cl)c(Cl)c1)=C1Nc2ccccc2N1 | 2% |
| CCCCn1c(CN(C)Cc2ccccc2)nc2c1c(=O)n(C)c(=O)n2C | 0% |
| C=CCN1C(=O)C2(C(C#N)=C(N)Oc3n[nH]c(CCC)c32)c2ccccc21 (stereo not given) | 0% |
| CCCn1c(SCC(=O)N2CCCc3ccccc32)nnc1-c1ccccn1 | 3% |
| COc1ccc(Cl)cc1NC(=O)c1oc(C)nc1C | 4% |
| Cc1ccc(Cn2c(C)nc3c(c2=O)c2nc4ccccc4nc2n3Cc2ccco2)cc1 | 0% |
| CCNc1ccc2c(Cl)cc(=O)oc2c1 | 5% |
| CCN1CCN(Cc2ccc(NC(=O)Nc3ccc(SC)cc3)cc2)CC1 | 2% |
| CC1=C(C(=O)Nc2cccnc2)C(c2ccc(C(C)C)cc2)n2ncnc2N1 (stereo not given) | 1% |
| Cc1ccccc1NC(=O)CSc1nc(N)c(C#N)c(-c2cccs2)c1C#N | 0% |
| COc1ccc(C)cc1S(=O)(=O)Nc1cccnc1 | 0% |
| O=C1c2ccccc2C(=O)N1CCN1CCCCC1 | 7% |
| O=C(COc1ccc(Cl)cc1)NCc1nnc(SCC(=O)Nc2ccc3c(c2)OCCO3)o1 | 3% |
| CCOC(=O)N1CCC(NC(=O)c2ccc3c(c2)N(C)CCS3)CC1 | 6% |
| Cc1ccc(NCc2nnc(SCC(=O)NCc3ccco3)n2CC2CCCO2)cc1Cl (stereo not given) | 3% |
| Cc1ccc(NC(=O)Nc2ccc3c(c2)N(C)C(=O)CS3)nc1 | 5% |
| Cc1cc(C)c(NC(=O)CSc2nnc(-c3ccncc3)n2Cc2ccco2)c(C)c1 | 0% |

| SMILES | inhibition |
| --- | --- |
| COC(=O)CCCCCc1ccc(C(C)=O)s1 | 4% |
| Cc1ccc(NC(=O)N2CCC(c3nc4c(nnn4Cc4cccc(Cl)c4)c(=O)[nH]3)CC2)cc1 | 0% |
| CCCCOC(=O)CNc1nnc(SCC(=O)OCC)[nH]c1=O | 3% |
| CC(=O)Nc1cccc(NC(=O)c2ccco2)c1 | 0% |
| CCNc1ccc(S(=O)(=O)C(F)(F)F)cc1NC(=O)C12CCC(CC1)C2 | 0% |
| COCCOC(=O)c1c(C)nc(SCC(=O)Nc2ccc(OC)cc2)c(C#N)c1-c1ccco1 | 0% |
| Cc1ccccc1CSCC(=O)c1c(N)n(C)c(=O)n(C)c1=O | 2% |
| CCOc1ccccc1Nc1nc2ccccc2[nH]1 | 1% |
| Cc1cc(C)c2c(=O)n(CC(=O)N3CCC(Cc4ccccc4)CC3)sc2n1 | 0% |
| Cc1ccccc1C(=O)NC1CCN(Cc2nnnn2Cc2ccccc2)CC1 | 4% |
| CCc1c(C)n([O-])c2c([n+]1=O)CCC2 | 0% |
| Cc1ccc(S(=O)(=O)C2(C(=O)N3CCCCCC3)CC2)cc1 | 0% |
| COc1cccc(C(=O)Nc2ccc(NC(C)=O)cn2)c1 | 0% |
| COc1ccccc1NC(=O)NCc1ccc2c(c1)OCO2 | 1% |
| O=C(CN1CCN(c2nc(-c3ccc(F)cc3)cs2)CC1)NCc1ccc2c(c1)OCO2 | 5% |
| COC(=O)C1=C(C)n2nnnc2NC1c1ccc(Cl)cc1 (stereo not given) | 2% |
| CC1CCc2cc(F)cc3c(O)c(C(=O)NCC4CCCO4)c(=O)n1c23 (stereo not given) | 2% |
| COc1cc(-c2nc(-c3ccncc3)no2)cc(OC)c1OC | 2% |
| O=C(CN1C(=O)COc2ccccc21)NCCN1CCc2ccccc2C1 | 7% |
| COc1ccc(OC)c(S(=O)(=O)N2CCC(C(=O)NCc3ccccc3OC)CC2)c1 | 0% |
